Measured values from the supplement of paper PMC6555819.

system: LXRa:RXRa (NR concentration 270 nM, RXRa partner concentration 90 nM); assay: PBM binding z-score (relative to random genomic background probes); higher = stronger binding; sequences stand for … in GC…GCGATTGACAGCGTAGAATGAAGG
In short: (§1)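 Binding z-scores were set against random background probes. The data came from custom Agilent 4×180K protein-binding microarrays carrying double-stranded probes with 34-nt variable regions, incubated 1 h with ligand-free nuclear receptor dimers. Partner-specific antibodies detected binding, and scanned fluorescence was regression-normalized.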

Sequence | PBM binding z-score
CCTACTGGGCCAAAGGTCATTGCTTCCAATGCTC | 5.17
TCTATCAGTTGATTAGGGCAACCGAAACAGCGGA | 0.15
TCGAGTAGGTGAGGGGCATTCAGAATGGCGTCGA | -0.0871
CCGAATGGGGCATAAGGTTACCATAAGCCAGCCC | 2.03
CGTCCAAGGTCAATGCTAGGTCCGTGAAAGCATT | 4.45
CCGACTGGGGCAGAAAGGTTATCATACCATCCGG | 0.483
AGAATGAGGTTACCAAAGAGCAGGGAAACGCTTG | 5.78
TCTTGTAGAGCAGCAGGTTAAGAAAGCTGGCCAA | -0.0132
CAAACTAGATCACAGAGGTCAAAGTCCGTGCGTA | 5.45
CCTACAGGGCCATTCAGAGGTCATTGATCATATG | 4.65
CGAACTAGCTCATTGACAGGACAGTGAATAGTAA | -0.373
GGAACGAGGGCATTCGGGTTGATAGCATGGCGAT | 1.22
CTCGAAAGGTCCTGCTCAGGTGAGTATACCAAAC | 0.0121
AGAATGAGGATATACGTAGATCAGGGAAGAAAGT | -0.666
ATCGAAAGGTCTAGGTGAGTATAGAGAAAGGGAA | 0.836
TTACCAAGGTGAGCTGAGGTCGTTGATCCAACTC | 1.31
GATACAGAGTCAAGGCCAGAGTACGCGTATTGAT | -0.442
CGTCCAAGGTCAGAGAGATCAGTGAATGCCGAGT | 2.88

system: LXRa homodimer (NR concentration 270 nM); assay: as above
In short: as §1

Sequence | PBM binding z-score
CAAACTAGGTTAAGAGGTCAAAGTCCGCTTCCCG | 6.25
CGTCCAAGGTCAGCAGGTCCGTGAAAGCGACGTG | -0.42
CGTCATAGTTCAACTAAGGTAACGTAAAGCACGC | 1.02
ACCTCTAGGTAAAAGTTCAGTGAATCCCGAGGAT | 0.847
GCATATAGGTAATACAAGGTGAAAGCCCGATTGT | 0.224
CGAACTAGGTCATTGACAGTACAGTGAATAGTAA | 0.32
AGTCAAAGTTCATTAGGTAACGTAAGATTCAGCT | 5.2
TCTTGTAGATCAACCGGAGGTTAAGAAAGATCGA | 1.09
CGAACTAGGTCAGAACAGGCCAGTGAAGGATGAT | -0.282
ATCTCTAGGTAAGACTCAGTTCAGTTAAGAACGC | 0.553
AGAATGAGCTTACCAAAGATCAGGGAAACGCTTG | -0.203
GATACAGGATCAAGGCCAGAGTACGCGTATTGAT | -0.269
CGAACTAGGTCAGAACAGGACTGTGAAGGATGAT | -0.197
GCTGCTAGGGCAACTGATGGTCAGCTAAAGCTCG | -0.858
CTCGAAAGGTCGTGCTCGGGTGAGTATACCAAAC | -0.0589
GCTTGTAGATCAAGGTTAAGACAGACTAAGCTAA | -0.318

Sequence | PBM binding z-score
TCTATTAGCTGATTAGGGCAACCGAAACAGCGGA | -0.333
ACTTACGGGTCAAAGAGGTTATAGCACGCGTATA | 1.34
TCTAGTTGGTCAAAGGACACACACTCGAAATGCG | 0.232
GCTGCTAGCTCAGGTTGGTCAGCTAACGGGTACG | -0.914
GCTGCTAGGTCAACTGATGGGCAGCTAAAGCTCG | -0.419
CGGACTGGGGCATAAGGTTACCATAAGCCAGCCC | -0.514
CCTACTGGGCCAAAGGTCATTGCTTCCAATGCTC | 4.85
TCTATCAGTTGATTAGGGCAACCGAAACAGCGGA | -0.239
TCGAGTAGGTGAGGGGCATTCAGAATGGCGTCGA | -0.49
CCGAATGGGGCATAAGGTTACCATAAGCCAGCCC | -0.224
CGTCCAAGGTCAATGCTAGGTCCGTGAAAGCATT | 0.519
CCGACTGGGGCAGAAAGGTTATCATACCATCCGG | 0.0667
AGAATGAGGTTACCAAAGAGCAGGGAAACGCTTG | -0.463
TCTTGTAGAGCAGCAGGTTAAGAAAGCTGGCCAA | -1.04
CAAACTAGATCACAGAGGTCAAAGTCCGTGCGTA | 6.08
